Data on 45 sequences can be found in paper PMC7819943, “Rice protein-binding microarrays: a tool to detect cis-acting elements near promoter regions in rice”.

Whole data set: some 68,000 sequences, median “fluorescence intensity (a.u.)” near 9,100, cut for the highest 2% near 16,000. The list comes from a sample in which the highest values are over-represented; it also holds similar and randomly drawn sequences.

OsWRKY34, sequence (Q0JBA9 entry or part of it): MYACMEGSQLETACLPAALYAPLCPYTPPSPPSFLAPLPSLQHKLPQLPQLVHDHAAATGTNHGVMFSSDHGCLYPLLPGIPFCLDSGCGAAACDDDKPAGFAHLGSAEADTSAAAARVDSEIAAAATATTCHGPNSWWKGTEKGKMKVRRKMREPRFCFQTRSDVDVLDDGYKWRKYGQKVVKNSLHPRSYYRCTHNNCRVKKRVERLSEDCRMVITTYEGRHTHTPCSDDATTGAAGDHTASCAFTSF

The assay concerns the target OsWRKY34 (Oryza sativa, UniProt Q0JBA9 1-250). As to the kind of experiment: protein-binding microarray (RPBM); PBS, 2% BSA, 51.3 ng/ul salmon testes DNA, 50 uM zinc acetate, 200 nM TF, 25 C, 1 h; high values mean tight binding. The conditions noted are these: protein: recombinant; tags: N-terminal polyhistidine and DsRed monomer fusion (pET32a); label: CyDye5-dUTP incorporated in the synthesized complementary strand; 3' TTTTT single-stranded linker to array surface; dsDNA, one strand shown. The essentials: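 Using Ni–NTA, transcription factors fused N-terminally to polyhistidine and DsRed were purified after expression in E. coli BL21-CodonPlus. These were incubated at 200 nM with a blocked, double-stranded custom Agilent array for 1 h at 25 °C in a buffer containing 50 µM zinc acetate, and the array was washed. The binding signal is per-feature fluorescence intensity (arbitrary units) on an Axon 4000B scanner.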
Consider “ACCATTAACTTTTTCTTAATTCGTTTCACTATTTTTTTAACGGAGTCACCTAGTGCAG”, for which the binding signal is 9500 fluorescence intensity (a.u.).

In the case of “GGGCGGAGAGTTGGGGTTTGGGTTGGTGGCGGTGGGCCGGCGGAGTCACCTAGTGCAG”, the binding signal was 14800 fluorescence intensity (a.u.).

As to “CGCCTTCGCCTCCGGCCCCTTATATGGCGTGGCGGGGAGGCGGAGTCACCTAGTGCAG”, the binding signal is 8930 fluorescence intensity (a.u.).

As to “GTTTCATTGAGATGGTGTCGACGTGGCGGCGTTGACTTAGCGGAGTCACCTAGTGCAG”, the binding signal is 10700 fluorescence intensity (a.u.).

As to “GGGCTGTTGTGTGTGTGTTTTGCGACGTGCCGTGCTGGGCCGGAGTCACCTAGTGCAG”, the binding signal is 8290 fluorescence intensity (a.u.).

Turning to “ATACCTCTTGTGTATTAATTAAACATTAGTGTTTCTGTTCCGGAGTCACCTAGTGCAG”, the binding signal was 48000 fluorescence intensity (a.u.).

In the case of “AAACTCTCACTCGCTCACTCACACCTCACACGCTGCTGCTCGGAGTCACCTAGTGCAG”, the binding signal is 8070 fluorescence intensity (a.u.).

For “ATCTTTTTACCCAATTCTTGATCACTCTTCTTGGTCGTTCCGGAGTCACCTAGTGCAG”, the binding signal is 8060 fluorescence intensity (a.u.).

As to “TGTTTTTTTTCTTTCCGTATCTTTTTCTTTTTTTGGTTTTCGGAGTCACCTAGTGCAG”, the binding signal was 19700 fluorescence intensity (a.u.).

For the sequence “TTCTTTTTTTGGCTTCCTTTTTTTTGTGTGTATATATGTACGGAGTCACCTAGTGCAG”, the binding signal is 13700 fluorescence intensity (a.u.).

For “CTTTTCTCCTTCGGCTATAGTGTCACTGTCCTCGCCTTCTCGGAGTCACCTAGTGCAG”, the binding signal was 15700 fluorescence intensity (a.u.).

Regarding “TGATCTTTTGTTTCCTGCTTGGTATAGTATAAGCTCTCATCGGAGTCACCTAGTGCAG”, the binding signal is 8800 fluorescence intensity (a.u.).

For the sequence “TCCTCCTCGCCGCCCGGCGAATCCCGCGCCTCCTCGCTTCCGGAGTCACCTAGTGCAG”, the binding signal is 9070 fluorescence intensity (a.u.).

“CCCACCTCGCCTTTCGATTGCGCGATCACCCACCTTTATACGGAGTCACCTAGTGCAG”: the binding signal is 10000 fluorescence intensity (a.u.).

Take “CGGAACCGCTCCTCGAGAAGCTCTCGAATTCCTCGTCGTCCGGAGTCACCTAGTGCAG”: the binding signal was 9310 fluorescence intensity (a.u.).

Consider “GCTACTGGTGCCGGCCGCCGTCCTCCTGCTTCCGCCGCCGCGGAGTCACCTAGTGCAG”, for which the binding signal was 9560 fluorescence intensity (a.u.).

With “AGTTGTGGACTGGAAGAGAGGGGAGGCATGGGGACAAAGACGGAGTCACCTAGTGCAG”, the binding signal is 9320 fluorescence intensity (a.u.).

Turning to “TTTTTCAATTTTTGGTTAAAATTTTTGGGGCTTTTCTTCGCGGAGTCACCTAGTGCAG”, the binding signal is 8990 fluorescence intensity (a.u.).

On to “ACGGTGTATATTTGTGGTGTGGCGGGTGTGGCATTGGATTCGGAGTCACCTAGTGCAG”, for which the binding signal is 16700 fluorescence intensity (a.u.).

In the case of “ATTTAAAATAGTTTGACTTTGACCAAAGTCAAAACATCTTCGGAGTCACCTAGTGCAG”, the binding signal was 13500 fluorescence intensity (a.u.).

As to “CCACCATGGTCTCGCTCATTCTGTTTGCTTCACCTACTCTCGGAGTCACCTAGTGCAG”, the binding signal was 14500 fluorescence intensity (a.u.).

“TTTTTGGGGTTTTCTCTTCTTGATTGATTCGTTCTTGGCGCGGAGTCACCTAGTGCAG”: the binding signal was 13100 fluorescence intensity (a.u.).

With “GCGCGCCGCGCTCACGGGTGGGTCAAGGCAAGGGGAAGGGCGGAGTCACCTAGTGCAG”, the binding signal was 9400 fluorescence intensity (a.u.).

On to “GACTTTTTAGTACGTGTTTGACCATTCGTCTTATTCAAAACGGAGTCACCTAGTGCAG”, for which the binding signal was 11900 fluorescence intensity (a.u.).

As to “CCTTGACAGATTAATCCTACGTTTTGACCCCATATGTTTTCGGAGTCACCTAGTGCAG”, the binding signal was 8880 fluorescence intensity (a.u.).

Take “TAAAGTCAAACTGTTTTTTTAAGTTTGACCAAGCTTTTGACGGAGTCACCTAGTGCAG”: the binding signal was 10400 fluorescence intensity (a.u.).

With “TGCATTTCAATTCAAATTTAAGTTGATTCGTTGACTTGTTCGGAGTCACCTAGTGCAG”, the binding signal is 10100 fluorescence intensity (a.u.).

On to “GCAAAAGCCAAACTGAATTCCCGACGCGTGCGCGCGCGCACGGAGTCACCTAGTGCAG”, for which the binding signal was 8180 fluorescence intensity (a.u.).

With “CTTTTGCACTCGAGATATTTCATCAGTTCTTGCCATTTCACGGAGTCACCTAGTGCAG”, the binding signal is 16500 fluorescence intensity (a.u.).

“CGTCGAACGTCCACTACCATCCTCTTGTTAATCCCGCAAACGGAGTCACCTAGTGCAG”: the binding signal is 8060 fluorescence intensity (a.u.).

On to “GCAGTACACTGATACGATACAATCGTTGACTGTTTCAGGACGGAGTCACCTAGTGCAG”, for which the binding signal is 9230 fluorescence intensity (a.u.).

In the case of “GCTTGGATTTTTTTTGTTGCTTTTGGTTGTTGTGATCCCTCGGAGTCACCTAGTGCAG”, the binding signal was 11800 fluorescence intensity (a.u.).

In the case of “GTTTGATTTGGTGAGGCGGGCGGTGTGCGCGTGGTGGTCTCGGAGTCACCTAGTGCAG”, the binding signal is 8680 fluorescence intensity (a.u.).

“GGGGTGTTTGGTTGAGGGGTGGGTGGGATGGATTGGTCCTCGGAGTCACCTAGTGCAG”: the binding signal was 32300 fluorescence intensity (a.u.).

Turning to “CTAAATATTTAACGCTGTTGACTTTTTAAAACATATTTGACGGAGTCACCTAGTGCAG”, the binding signal is 9280 fluorescence intensity (a.u.).

As for “CTCTCTTCTTTTTATCTTATTCATATGTATTTATAGCTGACGGAGTCACCTAGTGCAG”, the binding signal is 10500 fluorescence intensity (a.u.).

For the sequence “TCTCAATTGCACCTCATTTAATCCTCATTTTTCATCTTTTCGGAGTCACCTAGTGCAG”, the binding signal is 11800 fluorescence intensity (a.u.).

For “GGATTGCCGGTTTTTGGTGTCCTTTTCGCATCAGCTTTAGCGGAGTCACCTAGTGCAG”, the binding signal is 9120 fluorescence intensity (a.u.).

For “ATTTTCTACTCTTTTGGTCCCACTAGTCATAGACTCTTTTCGGAGTCACCTAGTGCAG”, the binding signal was 10800 fluorescence intensity (a.u.).

Consider “CTCCATCCGTTTTAAAATGTTTGACACCGTTGACTTTTTACGGAGTCACCTAGTGCAG”, for which the binding signal was 27300 fluorescence intensity (a.u.).

As to “AGCCTGGAAGCCCATTCAGCGGCGGGGTTGGGGCGGCAGGCGGAGTCACCTAGTGCAG”, the binding signal is 10200 fluorescence intensity (a.u.).

Consider “ATGTGATTAAATGGAGGGTTTTCGGGGAGGGTTTTCGGGGCGGAGTCACCTAGTGCAG”, for which the binding signal was 24100 fluorescence intensity (a.u.).

Take “GGGTATATACCGTGACCCTGATCGCCACACCGACCGGATACGGAGTCACCTAGTGCAG”: the binding signal was 13600 fluorescence intensity (a.u.).

As for “ACACCGTTGACTTTTTAGCACATGTTGGACTGTTCGTCTTCGGAGTCACCTAGTGCAG”, the binding signal is 39800 fluorescence intensity (a.u.).

In the case of “AGGAAATGTCTCATCAAATACTAGATTGGTTTTTTTTTACCGGAGTCACCTAGTGCAG”, the binding signal was 8960 fluorescence intensity (a.u.).
